Test results from PubChem BioAssay AID1030 (National Center for Advancing Translational Sciences (NCATS), 2008).
Among all 220,000 compounds or so, about 16,000 (7.3%) were called active. Not shown: some 25% with an inconclusive outcome. Shown is part of a subset that was picked to be rich in actives. A number with no mark means an inactive call. Calls come from the whole dose curve; as a rule, active = well fitted inhibition curve with a large enough effect (not every such curve was filed as active); inconclusive = small, poorly fitted or top-dose-only effect, or another doubt; inactive = no such curve, though single readings can be large or run the other way.

Target: Aldehyde dehydrogenase 1A1 (Homo sapiens) (UniProt P00352)
Experiment: qHTS Assay for Inhibitors of Aldehyde Dehydrogenase 1 (ALDH1A1);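 for activity, negative = inhibition: plate controls were no enzyme wells and a reference inhibitor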
Details: Purified ALDH1A1, NADH fluorescence, propionaldehyde substrate; series mostly up to 75.3 µM; activity, negative = inhibition: at the top concentration
Potency is the fitted concentration of half-maximal effect.

Aldehyde dehydrogenase 1A1 (Homo sapiens), sequence (P00352 whole entry, looked up): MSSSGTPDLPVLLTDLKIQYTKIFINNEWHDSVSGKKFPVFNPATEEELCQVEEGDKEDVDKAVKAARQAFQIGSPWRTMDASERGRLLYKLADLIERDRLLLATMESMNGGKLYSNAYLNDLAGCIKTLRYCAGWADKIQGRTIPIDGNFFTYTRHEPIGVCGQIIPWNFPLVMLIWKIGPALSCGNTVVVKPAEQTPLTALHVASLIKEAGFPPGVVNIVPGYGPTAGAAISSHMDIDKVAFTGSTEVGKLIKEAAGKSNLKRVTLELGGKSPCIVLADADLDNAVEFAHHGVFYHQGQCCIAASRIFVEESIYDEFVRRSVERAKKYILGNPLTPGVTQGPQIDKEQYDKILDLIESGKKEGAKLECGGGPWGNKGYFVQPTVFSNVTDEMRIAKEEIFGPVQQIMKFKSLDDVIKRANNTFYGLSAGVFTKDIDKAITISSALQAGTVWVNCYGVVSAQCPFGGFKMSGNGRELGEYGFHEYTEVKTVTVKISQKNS

SMILES | activity, negative = inhibition [%] | Potency
COC(=O)C1=C(C)N(C)C(=O)NC1c1ccc([N+](=O)[O-])o1 (configuration not stated) |  | 25.1 µM (active)
CCOc1ccccc1-n1c(SCC(=O)N2CCCC2)nnc1-c1ccoc1C | 5.97 | 
O=C(CSc1nn(-c2ccc(F)cc2)c(=S)s1)NC1CCS(=O)(=O)C1 (configuration not stated) | -4.99 | 
CCN(CC)CCN1C(=O)C(=O)/C(=C(/O)c2ccccc2)C1c1ccccc1F (configuration not stated) | -1.33 | 
Cc1ccc(S(=O)(=O)Cn2nnnc2CN2CCN(Cc3ccc4c(c3)OCO4)CC2)cc1 | -8.22 | 
O=C(COC(=O)c1ccccc1)Nc1cccc(S(=O)(=O)N2CCOCC2)c1 | 2.02 | 
CC(CCn1cccn1)NC(=O)CCc1nnc(CCc2ccccc2)o1 (configuration not stated) | 0.243 | 
COc1ccc(CN(C)C(=S)Nc2ccc(Cl)cc2Cl)cc1 | 5.98 | 
N/C(=N\S(=O)(=O)c1cc(C(F)(F)F)cc(C(F)(F)F)c1)c1cccs1 | -0.599 | 
COc1cccc(Cn2c(=O)c(C)nc3cnc(Oc4ccccc4)nc32)c1 | -15 | 
CCC(C(=O)OCC(=O)Nc1ccccc1-c1ccccc1)c1ccccc1 (configuration not stated) | -5.66 | 
CCN(CC)CCNC(=O)c1ccc(NS(=O)(=O)c2ccc3c(c2)OCCO3)cc1 | 1.71 | 
Cc1ccnc(NC(=O)CCC(=O)N(CC(=O)NCCc2ccccc2)Cc2cccs2)c1 |  | 14.1 µM (active)
CC1=CC(=C(C#N)c2nc3ccccc3s2)C=C(C)N1c1ccc(F)cc1F | -9.49 | 
Cc1[nH]c2ccccc2c1SCC(=O)Nc1nccs1 | 16.2 | 
O=C(NN1C(=O)C2C3C=CC(O3)C2C1=O)c1ccncc1 (configuration not stated) |  | 17.8 µM (active)
O=C(NCCOCc1ccc(Cl)cc1)c1ncn[nH]1 | 10.1 | 
CC(C)NC(=O)CSc1nnc(COc2ccccc2Cl)o1 | 8.05 | 
CCOC(=O)N1CCN(CC(=O)Nc2ccc(F)cc2)CC1 | -2.18 | 
CCN(CC)CCNS(=O)(=O)c1ccc(/C=C/C(=O)O)cc1 | 4.64 | 
CCOC(=O)c1c(C)[nH]c(C(=O)COc2ccc3c(c2)OCO3)c1C | -4.6 | 
CC(=C/c1ccccc1)/C=N/NC(=O)c1cc(C)oc1C |  | inactive

SMILES | activity, negative = inhibition [%] | Potency
Cn1cnc([N+](=O)[O-])c1Nc1ccccc1O | 2.48 | 
CCCCOC(=O)Cn1c(=O)n(CC(=O)OCCCC)c2cc(C)ccc21 | -4.24 | 
CCN(CC)CCN(C(=O)c1cccc([N+](=O)[O-])c1)c1nc2ccc(OC)cc2s1 | -6.76 | 
Fc1ccc(N2CCN(Cc3cnc(Oc4ccc(Br)cc4)s3)CC2)cc1 | -1.13 | 
CCCc1nc2ccccc2c(C(=O)OCC(=O)c2ccc3c(c2)NC(=O)CO3)c1CC | 9.72 | 
Cc1ccc(SCCC(=O)Nc2cc(C)on2)cc1 | -1.48 | 
O=C(CSc1nc2cc3c(cc2c(=O)n1CCC1=CCCCC1)OCO3)NCc1ccco1 | 3.46 | 
COc1cccc2cc(S(=O)(=O)c3ccc(C)cc3)/c(=N/NS(=O)(=O)c3ccc(C)cc3)oc12 | 8.38 | 
FC(F)(F)c1cccc(-c2nc(COc3ccc(Cl)cc3Cl)no2)c1 | 6.34 | 
NC(=O)Cc1nc2scc(-c3ccc(Cl)cc3)c2c(=O)[nH]1 | -1.08 | 
CC(=O)c1cc(-c2ccccc2)n(CC(=O)NC2CCCCC2)c1C | 7 | 
COc1ccc(CCN(C)CCN2C(=O)c3ccccc3C2=O)cc1OC | 0.416 | 
CCCCOc1ccc(C(=O)N/C(=C/C=C/c2ccccc2)C(=O)N2CCOCC2)cc1 |  | 25.1 µM (active)
COC(=O)c1cc(NC(=O)c2ccco2)ccc1N1CCOCC1 | -6.16 | 
CC(=O)Nc1cccc(-c2cnc3ccccc3n2)c1 | 3.58 | 
CCN1C(=O)/C(=C2\SC(N3CCCCC3)=NC2=O)c2ccccc21 |  | 10 µM (active)
Cc1[nH]n(C)c(=O)c1N=Nc1ccc(S(C)(=O)=O)cc1 | 7.33 | 
COc1ccc(CCNC(=O)CC2SC(=Nc3cc(C)cc(C)c3)NC2=O)cc1OC (configuration not stated) |  | 12.6 µM (active)
O=C(CN(CC1CCCO1)C(=O)CNS(=O)(=O)c1ccc(F)cc1)NCc1ccco1 (configuration not stated) | 4.66 | 
COc1ccc(C)cc1NC(=O)CCC(=O)Nc1nnc(C(F)(F)F)s1 | 4.14 | 
Cc1cc(C)cc(NC(=S)NCc2ccc(F)cc2)c1 | -1.59 | 
Cn1c(=O)c2c(ncn2CC(=O)N/N=C/c2cn[nH]c2-c2ccc(F)cc2)n(C)c1=O | 9.19 | 

SMILES | activity, negative = inhibition [%] | Potency
CCN(C(=O)CSc1nc2ccccc2n1CC)C1CCS(=O)(=O)C1 (configuration not stated) | 6.03 | 
COc1ccc2nc(NC(=O)[C@@H]3CCCN3C(=O)c3cccs3)sc2c1 | 15.3 | 
COCc1cc(=O)[nH]c(-c2ccc(C(F)(F)F)cc2)n1 | 0.201 | 
O=C1CCCN1CCCNC(=S)Nc1ccc(F)c(Cl)c1 | -2.84 | 
Cc1ccc(C)c(NC(=S)NCC(c2cccnc2)N2CCOCC2)c1 (configuration not stated) | -2.08 | 
C=CCNC(=O)CSc1nc2sc(C)c(C)c2c(=O)[nH]1 | -3.38 | 
COc1ccc(C(=O)COC(=O)c2ccc3ccccc3n2)cc1 |  | 17.8 µM (active)
CCC1CO/C(=C(\C(=C(Cl)Cl)N2CCOCC2)[N+](=O)[O-])N1 (configuration not stated) | 10.2 | 
CCN1CC(CN(C)Cc2nc(-c3ccc(Cl)cc3)no2)CC1=O (configuration not stated) | 4.9 | 
N#C/C(=C/c1cccc([N+](=O)[O-])c1)c1nnc2n1CCCCC2 |  | 20 µM (active)
O=C(CNC1CCCCC1)NCC1(c2ccccc2)CCCC1 | 3.69 | 
COc1ccc(C/C(N)=N/OC(=O)c2ccco2)cc1OC | 5.69 | 
CC(C)(C)NC(=O)NC(=O)COC(=O)CCC1CCCCC1 | -5.33 | 
CCc1ccc(Oc2nc([N+](=O)[O-])nn2C)cc1 | -1.45 | 
CC(NC(=O)COC(=O)c1cc(=O)[nH]c2ccccc12)c1ccccc1 (configuration not stated) | -9.17 | 
O=C(CCNS(=O)(=O)c1ccc(Br)s1)NCc1ccccc1Cl | 3.59 | 
CCC1(C)Cc2c(sc3[nH]c(=S)n(Cc4ccccc4)c(=O)c23)CO1 (configuration not stated) | -4.85 | 
N#CCCN1CCN(S(=O)(=O)c2ccc(S(=O)(=O)NC3CC3)cc2)CC1 | 6.11 | 
O=C(CN1CCOCC1)Nc1c(Cl)cc(Cl)cc1Cl | 9.81 | 
Cc1ccc(CN2CCN(Cc3cn(C)nc3-c3ccccc3)CC2CCO)o1 (configuration not stated) | -8.78 | 
COc1ccc(CCNC(=O)c2ccc(CS(=O)(=O)c3ccc(Br)cc3)o2)cc1OC | 21.2 | 
O=C(Nc1ccccc1C(F)(F)F)c1cc(-c2ccc(O)cc2)on1 | -1.55 | 

SMILES | activity, negative = inhibition [%] | Potency
Cc1ccc(N(C(=O)c2sc(C)nc2C)C(C(=O)NC(C)(C)C)c2ccncc2)cc1 (configuration not stated) | 12.4 | 
COc1ccc(/C=C2\SC(=S)N(CC(=O)NNC(=O)c3ccncc3)C2=O)cc1 | 0.464 | 
O=C1c2oc3ccc(Br)cc3c(=O)c2C(c2cccc(F)c2)N1CCO (configuration not stated) | 2.17 | 
CCCCC/C=C\C/C=C\C/C=C\CCCCC(=O)NCC(=O)O | 1.71 | 
O=C(Nc1ccccc1N1CCN(c2ccccc2)CC1)c1cccc(F)c1 | -8.56 | 
Cn1c(CC2Sc3ccccc3NC2=O)nnc1SCC(=O)c1ccc(Cl)cc1 (configuration not stated) |  | 3.98 µM (active)
c1ccc(COc2ccccc2CNCc2cccnc2)cc1 |  | 17.8 µM (active)
O=C(Nc1ccc(Cl)c(Cl)c1)N1CC=C(c2ccccc2)CC1 | 1.33 | 
O=C(NC1CCN(Cc2ccccc2)CC1)c1cc(Br)c(Br)[nH]1 | 5.04 | 
CCCC[C@@H]1C[C@H]1C(NC(=O)c1ccc(-c2ccccc2)cc1)c1ccc(-c2ccccc2)cc1 (some centres not stated) | 6.85 | 
C=CCn1c(COc2ccccc2F)nnc1SCC(=O)N1CC(=O)Nc2ccccc21 | -4.67 | 
COc1ccc(C2CC(c3ccccc3)=NN2C(=O)COC(=O)COc2ccccc2)cc1 (configuration not stated) | -9.93 | 
CCOc1cc(C(=S)N2CCOCC2)ccc1O |  | 8.91 µM (active)
COCCn1nnnc1C(c1cc2ccc(OC)cc2[nH]c1=O)N1CCc2ccccc2C1 (configuration not stated) |  | 25.1 µM (active)
CCc1nnc(NC(=O)c2cccc(S(=O)(=O)N(C)c3ccc(OC)cc3)c2)s1 | 5.68 | 
Cc1ccc(CN2CCN(Cc3cccc(C)n3)CC2CCO)cc1 (configuration not stated) | -7.49 | 
CSCCNCc1cn(-c2ccc(F)cc2F)nc1-c1ccccc1C |  | 35.5 µM (active)
Cc1ccc(-c2noc(CC(c3ccccc3)c3ccccc3)n2)cc1 | -4.15 | 
Cc1ccc(-n2cc(CN(C)Cc3nccn3C)c(-c3cccc(C)c3)n2)cc1 | 6.12 | 
c1ccc(CN=C2Nc3ccccc3CS2)nc1 | 0.764 | 
Cc1ccc(N2C(=O)SC(N(CC(=O)O)c3ccc(C)cc3)C2=O)cc1 (configuration not stated) | 15.4 | 
O=C(C1CCN(S(=O)(=O)c2ccc(Br)s2)CC1)N1CCN(C2CCCCC2)CC1 | -12.8 | 

SMILES | activity, negative = inhibition [%] | Potency
COc1cccc(N(Cc2nnc3n2CCCCC3)C(=O)Nc2ccccc2F)c1 | 0.321 | 
Cc1nn(C)cc1/C=C1\CCC/C(=C\c2cn(C)nc2C)C1=O |  | 28.2 µM (active)
Cc1nn(C)c(C)c1Sc1ccccc1N | 10.7 | 
Cc1cccc(NC(=O)c2ccc(OCC(=O)NCc3ccccc3)cc2)c1C | 2.27 | 
COc1ccc(NC(=O)C(C)SCc2ccccc2)cc1 (configuration not stated) | 1.4 | 
C=CCN1C(=O)C(O)(CC(=O)c2ccccn2)c2ccccc21 (configuration not stated) |  | 0.355 µM (active)
O=c1[nH]oc(O)c1-c1ncc(C(F)(F)F)cc1Cl | 9.67 | 
Cc1cc(C)n2nc(SCC(=O)NC(=O)NCc3ccco3)nc2n1 | -7.79 | 
CC(=O)NC(Cc1ccc(F)c(F)c1)C(=O)NC1CCN(c2nnnn2-c2ccccc2)CC1 (configuration not stated) |  | 3.16 µM (active)
Nc1c(C(=O)O)cnn1-c1ccccc1 | -1.91 | 
CCCCn1c(O)c(N=NC(=O)Cn2c(C(F)(F)F)nc3ccccc32)c2ccccc21 |  | 4.47 µM (active)
COc1ccc(CC(=O)NCc2nnc(SCC(=O)Nc3ncc(C)s3)n2C)cc1 | 23.4 | 
COc1ccc(C(=O)Nc2ccc(S(=O)(=O)NC(C)C)cc2)cc1 | 1.37 | 
COc1ccc(C2=NN(c3nc4ccccc4s3)C(=O)C2)cc1 | 4.17 | 
COCCCNC(=O)C1CCC(CNS(=O)(=O)c2ccc(OC)cc2)CC1 (configuration not stated) | -3.23 | 
CCOc1ccc(CCNC(=O)C(CC)n2nc(C)n3c(cc4sccc43)c2=O)cc1OCC (configuration not stated) |  | 31.6 µM (active)
Cc1ccc(C(c2nnnn2C(C)(C)C)N2CCc3ccccc3C2)cc1 (configuration not stated) | 5.23 | 
O=C(/C=C/c1ccc(Cl)cc1)Nc1ccc(Br)cn1 | 7.71 | 
COc1cccc(OC)c1C(=O)NC(=S)Nc1ccc(N2CCOCC2)c(Cl)c1 | -9.29 | 
